Hits are enriched below; roughly 3.9% of the tested compounds scored in any of these assays.
TROY NFkB inh – TROY signaling inhibition; Q293 LMP1-TROYcd NF-kB luciferase reporter, 4 h; inhibition, % at 10 µM; 0.98% of 360,000 active; AID 1347056;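 active = compounds whose plate-normalised and pattern-corrected inhibition of the luciferase reporter signal at the single screening dose is 50% or more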
TWEAK-Fn14 inh – TWEAK-Fn14 signaling inhibition; inhibition, % at 10 µM; 2% of 360,000 active; TWEAK-stimulated Fn14 reporter cells, luciferase luminescence, 8 h; in the data active = inhibition above about 50%
aSyn UTR inh – MLPCN primary screen, SNCA 5' untranslated region; alpha-synuclein 5'UTR reporter, inhibitor activity; inhibition, % (tested at 7.5 µM); 0.82% of 300,000 active; in the data active = inhibition above about 60%;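 note: H4 neuroglioblastoma cells stably carrying SNCA 5'UTR luciferase fusion; 0% = DMSO wells and 100% = positive control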
HIF-2a inh – inhibitors of HIF-2a; 786-0 RCC cells HIF-2a reporter, luciferase luminescence, overnight; inhibition, % at 18.8 µM; 0.72% of 360,000 active;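 active = inhibition of the luminescence signal of 40% or more relative to plate controls, in a single-dose primary screen at 18.75 µM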
C8 TRAIL sens – sensitizes caspase-8 expressing cells to TRAIL; NB7+C8 cells + TRAIL, ATPlite viability luminescence; inhibition (viability loss, TRAIL sensitization), % at 10 µM; 1% of 360,000 active; AID 624354;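 active = compounds causing at least 50% loss of cell viability in the single-dose screen, relative to plate controls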
HSP90 refold inh – HSP90 refolding inhibition in rabbit reticulocyte lysate | AID 1789 | luciferase refolding luminescence, 3 h | 0.91% of 290,000 active | inhibition, % at 5.6 µM;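 active = inhibition above the screen-wide mean plus 3 SD, computed separately per campaign, cut at about 16% in these data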;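 note: 0% = DMSO wells and 100% = 60 µM geldanamycin wells; inhibitors lower the luminescence because luciferase stays unfolded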
An asterisk follows results filed as active; / = not tested or not shown.

SMILES | TROY NFkB inh | TWEAK-Fn14 inh | aSyn UTR inh | HIF-2a inh | C8 TRAIL sens | HSP90 refold inh
COc1cc(CN2C(=O)C(CCc3ccccc3)ON=C2c2cnccn2)cc(OC)c1 (configuration not stated) | 3 | 10 | / | 9 | 2 | /
Cc1ccc(CNc2ncnc3ccc(-c4ccoc4C)cc23)o1 | -5 | 65* | / | 15 | 0 | /
CC(=O)Nc1ccccc1-c1ccccc1[N+](=O)[O-] | 9 | 0 | / | 15 | 2 | /
COC(=O)C[C@H]1CC[C@H](NC(=O)Nc2ccccc2OC)[C@@H](CO)O1 | / | / | / | 5 | 6 | /
O=S(=O)(NC(=S)c1ccccc1)c1ccccc1 | 1 | -20 | 25 | 13 | -16 | /
Cc1cc2nc(-c3ccccc3)c(CC(C)(C)C)n2c(C)c1Br | -8 | -5 | / | -2 | -14 | /
Cc1ccccc1CNC(=O)c1ccccc1C(=O)O | -15 | -29 | 0 | -2 | 10 | 16*
CCc1nc2ccc(C(=O)NCCN3CCNC3=O)cn2c1N(CCC(C)C)CCN(C)C | 0 | 13 | / | 9 | 1 | /
CN(C)c1ccc2c(=O)c3ccccc3oc2n1 | -27 | 55* | / | -130 | 44 | /
COC(=O)c1ccc(N2CCC(c3cc(-c4ccc(OC)cc4)n[nH]3)CC2)c([N+](=O)[O-])c1 | 9 | 25 | 31 | 27 | -25 | 1
CCOc1ccc(-c2cc(CCCC(=O)NCCCOC)no2)cc1 | 8 | 1 | 87* | 32 | 24 | 5
COc1ccc(C(=O)Nc2cccnc2)cc1 | -20 | -19 | -40 | -90 | 4 | 1
COc1ccc(C2=NO[C@@](CC(=O)O)(C(=O)Nc3ccc4c(c3)OCCO4)C2)cc1 | 55* | 43 | -31 | -80 | 6 | 0
CCCS(=O)(=O)NC(=O)C1(C)CCN(C(=O)c2cc(C(C)(C)C)nn2C)C1 (configuration not stated) | 5 | 11 | / | 18 | 21 | /
Cc1nc2ccccn2c1C(=O)N=Nc1c(O)n(CCC(C)C)c2ccccc12 | 18 | 69* | 7 | -2 | 46 | 2
COc1ccc(Nc2ncc(C(=O)N3CCN(Cc4ccccc4)CC3)c3ccccc23)cc1 | 21 | 96* | -15 | -53 | 22 | -1
COc1cc(-c2cnc3c(NC=O)cc(-c4cccc(NC(C)=O)c4)cn23)cc(OC)c1OC | 25 | 60* | / | 26 | 5 | /
Cn1nc(C(F)(F)F)c2cc(C(=O)Nc3ccc(F)c(Cl)c3)sc21 | 61* | 1 | -47 | -4 | -4 | 4
COc1cccc(/C=N/Nc2ccc(S(=O)(=O)O)cc2)c1O | -16 | 13 | -3 | 18 | -3 | -2
Cc1ccc(NC(=O)c2ccc([N+](=O)[O-])o2)c(C)c1 | 11 | 23 | -74 | -1 | -2 | 3
C=C(C)CSc1nnc2n(Cc3ccccc3)c(=O)c3c4c(sc3n12)CCC4 | -6 | 7 | 7 | 12 | 85* | -3
COC(=O)[C@@]12C[C@@H](CC(=O)N3CCOCC3)C(=O)N(Cc3cccc4ccccc34)C1=CCC(C)(C)C2 | / | / | / | 10 | -2 | /
C[C@@H]1CCCCO[C@H](CN(C)Cc2ccc(C(F)(F)F)cc2)[C@@H](C)CN([C@H](C)CO)C(=O)c2cc(NS(=O)(=O)c3cn(C)cn3)ccc2O1 | -16 | 10 | / | 12 | -1 | /
Cc1ccccc1NS(=O)(=O)c1cc(C(=O)Nc2cccc([N+](=O)[O-])c2)ccc1C | 59* | 67* | 32 | 10 | 17 | 0
Cc1ccc(S(=O)(=O)N(C)c2ccc(OCC(=O)Nc3nc4c(ccc5ccccc54)s3)cc2)cc1 | 6 | -7 | -9 | -45 | 3 | 2
COc1ccccc1NC(=O)CSc1ccc(-c2cccs2)nn1 | 26 | 53* | 22 | -6 | -1 | 0
Cc1nn(C(=O)CN2C(=O)c3ccccc3C2=O)c(C)c1Br | / | 95* | 4 | 6 | 9 | 1
COc1ccc(C)cc1Nc1n[n+](-c2ccccc2)c(-c2cc(OC)c(OC)cc2Br)s1 | 10 | -1 | -10 | 9 | -7 | -2
CS(=O)(=O)c1ccc(C(=O)NCCN2C(=O)S/C(=C\c3cccnc3)C2=O)cc1[N+](=O)[O-] | 15 | 83* | -41 | 8 | -10 | 1
Cc1[nH]nc(C(F)(F)F)c1N=NN1CCOCC1 | 7 | 27 | / | 18 | 78* | /

Source: PubChem BioAssay (several laboratories)
